# A selection: hits, their analogues and other compounds. The true share with any hit is near 4.6%.
# PfHsp90 yeast 2: growth inhibition of PfHsp90-expressing yeast, primary screen, antimalarial PfHsp90 inhibitor project, S. cerevisiae, BacTiter-Glo luminescence, single point, set 2; BacTiter-Glo ATP, 48 h; yeast lacking PDR1 and PDR3 efflux regulators; inhibition, % at 9.4 µM; actives 0.32% (n = 310,000);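 active = every replicate shows inhibition above about 80%, whatever the replicate mean, limit read from the data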
# V-ATPase pH: regulators of yeast V-ATPase proton pumping, primary screen, pHLuorin cytosolic pH fluorescence; S. cerevisiae; response, % at 10 µM; actives 0.37% (n = 350,000); AID 504577, 2011; in the data active = response mostly above about 7.3%, no sharp cut-off; inactive = mostly below about 5.4%; note: actives read high
# tim10-1 inh: growth inhibitors of tim10-1 mutant yeast, primary screen, luminescence, uHTS; S. cerevisiae tim10-1 ts strain growth, BacTiter-Glo, 24 h; inhibition, % at 20 µM; actives 2.2% (n = 330,000); AID 463190, 2010;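 active = inhibition of at least 40%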;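 note: mutant grown at 25 °C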
# SKKanGAS inh: S. pyogenes SKKanGAS growth inhibitors in kanamycin, primary screen, streptokinase expression inhibitor project, SKKanGAS strain, BacTiter-Glo luminescence. AID 1662, 2009. inhibition, % at 7.5 µM. actives 1.3% (n = 300,000). 6 h;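 active = mean replicate score, as percent of positive control median, at least 50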;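 note: strain carries kanamycin resistance gene driven by streptokinase promoter and grows in 40 µg/ml kanamycin; loss of luminescence reflects streptokinase promoter inhibition or plain growth inhibition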
# TIM10 inh: growth inhibitors of isogenic TIM10 control yeast, primary screen, counter-screen for tim10-1 yeast inhibitor project, luminescence, uHTS | S. cerevisiae TIM10 strain growth, BacTiter-Glo luminescence, 24 h | inhibition, % at 10 µM | actives 1.4% (n = 330,000);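 active = inhibition of 40% or more at the single tested concentration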;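 note: wild-type TIM10 isogenic control strain grown at permissive 25 °C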
# tim23-1 inh: growth inhibitors of tim23-1 mutant yeast, primary screen, luminescence, uHTS | S. cerevisiae tim23-1 growth, BacTiter-Glo luminescence, 24 h | inhibition, % at 20 µM | actives 1.3% (n = 330,000) | AID 463212, 2010;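 active = growth inhibition of the mutant yeast at or above 50%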;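 note: temperature-sensitive mutant grown at 25 °C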
# tim10-1 confirm: growth inhibitors of tim10-1 mutant yeast, confirmation, single concentration, luminescence, S. cerevisiae; actives 56% (n = 7,400); AID 463213, 2010; inhibition, % at 20 µM; shares compounds with tim10-1 inh; S. cerevisiae tim10-1 ts strain growth, BacTiter-Glo, 24 h;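 active = inhibition of yeast growth at or above a set limit in either of two repeat tests at 20 µM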;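 note: tim10-1 mutant grown at permissive 25 °C to find synthetic lethal compounds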
# tim10 confirm: growth inhibitors of wild-type TIM10 yeast, confirmation, counter-screen for tim10-1 synthetic lethality project, single concentration, luminescence, S. cerevisiae; shares compounds with TIM10 inh; actives 63% (n = 4,600); inhibition, % at 10 µM; S. cerevisiae tim10 strain growth, BacTiter-Glo luminescence, 24 h; AID 463215, 2010;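 active = inhibition of yeast growth at or above a set limit in either of two replicates at 10 µM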; note: this counterscreen used the strain with wild-type TIM10
# tim23-1 confirm: tim23-1 mutant yeast growth inhibitors, confirmation, luminescence, single concentration. S. cerevisiae tim23-1 growth, BacTiter-Glo luminescence, 24 h. shares compounds with tim23-1 inh. actives 83% (n = 4,400). inhibition, % at 20 µM;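 active = inhibition above about 39% in either of two replicate wells at 20 µM, limit read from the data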;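 note: temperature-sensitive tim23-1 mutant grown at 25 °C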
# Hits are given with their value; 0 = inactive; - = not tested or not shown.
SMILES,PfHsp90 yeast 2,V-ATPase pH,tim10-1 inh,SKKanGAS inh,TIM10 inh,tim23-1 inh,tim10-1 confirm,tim10 confirm,tim23-1 confirm
O=C(/C=C/c1cccs1)NC(=S)NNC(=O)c1ccccc1O,0,0,44,79,42,64,0,42,66
Cc1ccc(/C(N)=N/OC(=O)c2cccc(F)c2)cc1,0,0,64,0,76,70,48,79,40
Oc1ccc2ccccc2c1C1Nc2cccc3cccc(c23)N1,0,0,56.7,0,49.6,50.2,57.9,43.8,69.3
Cc1ccc(Nc2nc(N/N=C/c3c[nH]c4ccccc34)nc(N3CCOCC3)n2)cc1,0,0,0,0,0,0,-,-,-
O=C(c1nnsc1S(=O)c1ccc(Cl)cc1)N1CCOCC1 (stereo not drawn),0,0,60,0,0,57,42,-,90
Cc1ccc(CC(=O)Nc2ccc(F)c([N+](=O)[O-])c2)cc1C,0,0,0,0,0,0,-,-,-
CC(=O)Nc1ccc(SCC(=O)c2cc(C)ccc2C)cc1,0,0,0,0,0,0,-,-,-
Cc1ccc(C2=N/C(=C\c3cccs3)C(=O)N2Nc2ccccc2)cc1,0,0,0,0,0,0,-,-,-
CCN1C(=O)CC(N2CCC(Nc3ccc(F)cc3)CC2)C1=O (stereo not drawn),0,0,0,0,0,0,-,-,-
COc1ccc(C(C(=O)NC2CCCCC2)N(Cc2cccnc2)C(=O)c2snc(C(N)=O)c2N)cc1 (stereo not drawn),0,0,0,0,0,0,-,-,-
Cc1ccc(Nc2nc(-c3c(C)nc4ccccn34)cs2)cc1,0,0,51,0,58,54,32,58,43
C=CCc1c(C)nc(-c2ccccc2)nc1Nc1ccccc1O,0,0,46.8,0,63.5,0,54.1,54.2,-
S=C(NN=C1CCCCCC1)Nc1ccc(Cl)cc1,0,0,0,0,0,0,-,-,-
C/C(=N\O)c1ccc(Cl)cc1Cl,0,0,0,0,0,0,-,-,-
COc1ccccc1CC(Cc1nc2ccccc2[nH]1)c1nc2ccccc2[nH]1 (stereo not drawn),0,0,0,0,0,0,-,-,-
CCOC(=O)N1C(=O)[C@](c2ccc(Cl)cc2)(C(C)C)N1C(=O)OCC,0,0,42.5,0,0,61.2,41.8,-,56.1
CCOC(=O)N1CCN(c2nnc(-c3ccc(C)cc3)c3ccccc23)CC1,0,0,52.1,0,0,61.1,34.2,-,48.5
CCOC(OCC)c1cn(Cc2ccc3c(c2)C(=O)c2ccccc2C3=O)nn1,-,-,43.9,0,0,61.3,0,-,78.2
O=C(c1ccccc1)c1cccc(NC(=O)c2ccc(Br)o2)c1,0,0,45.1,0,74.6,52.6,36.0,0,76.8
CN(C(=O)c1ccc(Br)o1)C1(C)CCS(=O)(=O)C1 (stereo not drawn),0,0,0,0,0,0,-,-,-
Cn1c2c(c(=O)[nH]c1=O)C(c1cccc(O)c1)C1=C(N2)c2ccccc2C1=O (stereo not drawn),0,0,-,-,-,-,-,-,-
CCOC(=O)c1c(C)oc2c(F)c(F)c(F)c(F)c2c1=O,-,0,42,0,0,74,0,-,48
Cc1ccc(/C(N)=N/OC(=O)Oc2ccccc2)cc1,0,0,0,0,0,0,-,-,-
COc1cccc(-n2cnc3scc(-c4cccs4)c3c2=O)c1,0,0,43.0,0,0,51.7,42.0,-,49.8
C[C@@H]1CN([C@H](C)CO)C(=O)CCCn2nncc2CO[C@H]1CN(C)Cc1cccc2c1OCCCO2,-,0,-,-,-,-,-,-,-
SMILES,PfHsp90 yeast 2,V-ATPase pH,tim10-1 inh,SKKanGAS inh,TIM10 inh,tim23-1 inh,tim10-1 confirm,tim10 confirm,tim23-1 confirm
Cc1cccc(N=N/C(=C\O)C(=O)c2ccc(Br)cc2)c1,0,0,57.2,53.4,0,63.6,51.9,-,43.6
O=C1c2cccc(O)c2C(=O)c2c(O)cc(CO)cc21,-,-,54.1,0,0,70.6,39.2,-,83.7
CCCCCC(=O)N1C[C@@H](O)[C@H](n2cc(-c3ccc(F)cc3)nn2)C[C@@H]1c1ccccc1,-,0,-,-,-,-,-,-,-
COc1ccc(NC(=O)/C(Cl)=C(/Cl)S(=O)Cc2ccccc2Cl)cn1 (stereo not drawn),107.2,0,41.8,-,54.5,79.3,0,84.4,0
CCCCN1CC(COC)Oc2cccc(F)c2S1(=O)=O (stereo not drawn),0,0,-,-,-,-,-,-,-
CC1CN(S(=O)(=O)c2cccc(C(=O)N(Cc3nnc(-c4ccccc4Cl)o3)C3CC3)c2)CC(C)O1 (stereo not drawn),-,0,0,0,0,0,-,-,-
CCC1(c2ccccc2)NC(=O)N(CC(=O)Nc2ccc(OC)nc2)C1=O (stereo not drawn),0,0,0,0,0,0,-,-,-
COc1ccccc1-c1cc(C(F)(F)F)nc(S(=O)(=O)CCCC(=O)N2CCCCC2C)n1 (stereo not drawn),0,0,42,0,41,0,0,0,-
O=c1oc(Cl)c(Cl)c2ccccc12,0,0,44.5,-,0,63.6,0,-,88.3
O=C(Nc1ccc2snnc2c1)N1CCSCC1,-,0,0,0,0,0,-,-,-
CCCCn1c(-c2cccs2)nc2nc3ccccc3nc21,-,0,50.7,0,0,52.0,36.2,-,66.0
COc1ccc(C(=S)N2CCNCC2)cc1,0,0,0,0,0,0,-,-,-
O=C1c2c(Br)c(Br)c(Br)c(Br)c2C(=O)N1c1ccccn1,0,0,76.3,0,68.9,85.6,74.5,75.4,58.2
N#C/C(=C\c1cc(Br)ccc1F)C(=O)NC1CC1,0,0,77,0,51,90,60,80,91
COc1cccc(C(=O)/C=C/c2ccc(SC)cc2)c1,-,0,0,0,0,0,-,-,-
O=S(=O)(Nc1ccc(-c2nc3ccccc3o2)cc1)c1ccccc1,0,0,47,0,52,61,40,36,53
CC(=O)c1ccc(O)c(CC=C(C)C)c1O,-,0,0,0,0,0,-,-,-

# Screening results deposited in PubChem by several laboratories.
